High-throughput results from PubChem BioAssay.
MITF act: activators of MITF-driven TRPM1 promoter reporter, primary screen, cell-based, SK-MEL-5, luciferase, single point; SK-MEL-5 TRPM1-promoter luciferase, 24 h; % of positive control, neutral wells = 0; actives 0.75% (n = 300,000); AID 588334, 2011; activation, % at 12.5 µM;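 active = mean activation of at least 80% with every replicate also reaching 80%; inconclusive = mean reaches 80% but some replicate falls short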;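 note: 0% = neutral control wells and 100% = parthenolide positive control wells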
esBAF inh: Bmi1 luciferase reporter increase in mESCs, primary screen, esBAF inhibitor project, mouse ES cells, Bmi1 luciferase knock-in, single point; 24 h; 100% = twice the neutral-well signal; reporter increase, % at 12.5 µM; actives 2% (n = 350,000); AID 602393, 2012; in the data active = activation above about 40%; inconclusive = no clear call, values can overlap the other calls;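 note: 0% = median of the plate's neutral control wells and 100% = double that signal; a rise in the Bmi1 reporter signal indicates esBAF inhibition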
SMARCA2 act: SMARCA2 (BRM) function activators, primary screen, cell-based, luminescence, high throughput; MG213 cells, MMTV-luciferase reporter, dexamethasone, overnight; activation, % at 9.1 µM; actives 1% (n = 370,000); AID 652017, 2013; in the data active = activation above about 7.8%;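 note: 0% = vehicle wells and 100% = reference activator wells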
AF4-AF9 inh: inhibitors of AF4 peptide binding to AF9, primary screen, biochemical, AlphaScreen, biotin-AF4 peptide, FLAG-AF9, single point | inhibition, % at 10 µM | actives 0.47% (n = 350,000) | AID 651704, 2012;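 active = every replicate reaching a set inhibition limit, whatever the replicate mean, cut at about 25% in these data; inconclusive = mean inhibition reaches that limit but some replicates miss it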;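 note: 0% = plate neutral control median and 100% = total signal loss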
Target sequence (P42568 whole entry, looked up): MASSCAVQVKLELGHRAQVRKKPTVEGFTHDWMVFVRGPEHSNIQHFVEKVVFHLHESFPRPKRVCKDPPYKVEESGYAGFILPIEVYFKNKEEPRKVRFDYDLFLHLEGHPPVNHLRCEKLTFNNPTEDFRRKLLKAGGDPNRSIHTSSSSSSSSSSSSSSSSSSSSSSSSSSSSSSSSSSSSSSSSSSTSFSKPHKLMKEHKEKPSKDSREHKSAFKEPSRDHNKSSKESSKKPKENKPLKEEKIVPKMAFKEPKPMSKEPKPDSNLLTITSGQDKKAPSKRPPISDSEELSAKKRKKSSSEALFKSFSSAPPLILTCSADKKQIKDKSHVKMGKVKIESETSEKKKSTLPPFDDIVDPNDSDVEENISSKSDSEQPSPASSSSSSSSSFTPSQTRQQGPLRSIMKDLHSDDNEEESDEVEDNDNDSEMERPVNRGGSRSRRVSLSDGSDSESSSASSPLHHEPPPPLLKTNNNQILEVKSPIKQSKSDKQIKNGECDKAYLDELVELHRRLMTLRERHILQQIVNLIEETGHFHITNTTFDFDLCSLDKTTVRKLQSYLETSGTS
FGF22 binding: binders of human FGF22 protein, primary screen, FGF22 synaptogenesis inhibitor project, biophysical, thermal shift, single point | recombinant FGF22 thermal shift, SYPRO orange fluorescence; percent of sucrose octasulfate shift, DMSO zero | activity (Tm shift, normalised), % at 9.99 µM | actives 1.5% (n = 340,000) | AID 651658, 2012;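 active = mean Tm shift, scaled 0 neutral to 100 positive control, at about 1.3% or above, every replicate too, limit read from the data; inconclusive = no clear call, values can overlap the other calls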
Wnt act: Wnt/beta-catenin pathway activators, primary screen, cell-based, plate reader, single point; Wnt/beta-catenin reporter cell assay, activator; activation, % at 9.35 µM; actives 1.2% (n = 300,000); AID 743398, 2014; in the data active = activation above about 30%, passing the limit was not always enough; inconclusive = no clear call, values can overlap the other calls;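 note: 0% = neutral control wells and 100% = positive control wells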
* marks the source's active call; other numbers are inactive results. This is a sample that favours compounds with a hit; in the whole collection about 4.3% have one here.

For COc1cc(C(=O)OCC(=O)Nc2cc(C)on2)c([N+](=O)[O-])cc1OC the results were MITF act -7.3, esBAF inh -4.4, SMARCA2 act -1.6, AF4-AF9 inh -1.1, FGF22 binding 0.2 and Wnt act -5.2.
Cc1ccc(CNc2nc3ccccc3n2C)o1 was read as esBAF inh 42.4*, SMARCA2 act 4.4, AF4-AF9 inh 3.6, FGF22 binding 0.1 and Wnt act 9.5.
For COC(=O)c1ccc(N=Cc2c(C(F)(F)F)[nH][nH]c2=O)cc1 the results were MITF act 28.2, SMARCA2 act -0.6, AF4-AF9 inh -2.7, FGF22 binding 43.4* and Wnt act -10.8.
`Nc1ccc(N2CCN(c3ccc(Cl)c(Cl)c3)CC2)cc1` gave MITF act 12.9, SMARCA2 act -2.9, AF4-AF9 inh 27.4*, FGF22 binding -0.5 and Wnt act -1.1.
For N/C(=N\OC(=O)C12CC3CC(CC(C3)C1)C2)c1ccccc1 the results were MITF act 21.2, esBAF inh -1.2 and SMARCA2 act -2.8.
Screening O=C(COC(=O)Cn1nc(-c2ccccc2)oc1=O)Nc1ccc(F)cc1 returned MITF act -0.9, esBAF inh -2.7, SMARCA2 act 0.5, AF4-AF9 inh -0.8, FGF22 binding 0.2 and Wnt act -4.8.
`Cc1ccc(S(=O)(=O)NCc2cccnc2)cc1C(=O)N1CCCC1` gave MITF act 4.0, esBAF inh 2.5, SMARCA2 act -1.1, AF4-AF9 inh -0.4, FGF22 binding -0.1 and Wnt act 0.0.
For CCc1[nH]nc(C(=O)NC2CCCc3c2cnn3-c2cc(C)cc(C)c2)c1C (stereo unspecified) the results were MITF act 21.1, esBAF inh 66.2*, SMARCA2 act 2.7, AF4-AF9 inh -2.1, FGF22 binding -0.1 and Wnt act 11.2.
For CCC(=O)N[C@@H]1CC[C@H](CCNC(=O)Nc2ccc(F)cc2)O[C@@H]1CO the results were esBAF inh -0.1, AF4-AF9 inh 5.7 and FGF22 binding -0.1.
`Cc1ccoc1C(=O)Nc1cccc2ccccc12` gave MITF act 26.0, esBAF inh 42.1*, SMARCA2 act 2.2, AF4-AF9 inh 0.2, FGF22 binding -0.1 and Wnt act 19.9.
Screening O=C(Nc1ccccc1Cl)c1cc(C2CCCN(C(=O)CCc3ccccc3)C2)on1 (stereo unspecified) returned esBAF inh 22.3, SMARCA2 act 0.0, AF4-AF9 inh -4.4, FGF22 binding -0.2 and Wnt act -1.8.
Screening COc1cccc(NC(=O)Nc2ccc3c(c2)C(=O)N(C)C[C@@H](OC)[C@@H](C)CN(C)[C@@H](C)CO3)c1 returned esBAF inh 12.3, AF4-AF9 inh 12.9 and FGF22 binding 0.0.
Screening CN(CC(=O)Nc1cccc(F)c1)C(=O)c1ccc(NC2CC2)c([N+](=O)[O-])c1 returned MITF act -8.1, esBAF inh 1.1, SMARCA2 act -1.9, AF4-AF9 inh -6.0, FGF22 binding -0.5 and Wnt act -3.7.
For Cc1ccc(-c2nc3ccc(Cl)cn3c2Cc2cccc(F)c2)cc1 the results were esBAF inh 49.9*, SMARCA2 act 2.2, AF4-AF9 inh 2.1, FGF22 binding -0.1 and Wnt act 1.8.
`Cc1cc(C)n2nc(SCC(=O)N(Cc3ccccc3)C3CCS(=O)(=O)C3)nc2n1` (stereo unspecified) gave MITF act -2.7, SMARCA2 act -0.2, AF4-AF9 inh 0.4, FGF22 binding 42.9* and Wnt act -1.1.
For COc1ccc(-c2cc(-c3cc(F)ccc3O)[nH]n2)cc1OC the results were MITF act 100.2*, esBAF inh inconclusive, SMARCA2 act 1.1, AF4-AF9 inh 7.8, FGF22 binding 0.4 and Wnt act 27.2.
COc1cccc(NC(=O)c2c(C)nn(-c3ccccc3)c2Cl)c1 was read as esBAF inh 50.0*, SMARCA2 act -0.7, AF4-AF9 inh -3.9, FGF22 binding 0.1 and Wnt act 14.8.
`COc1ccc(OC)c(CNc2ccc3c(c2)CCC3)c1` gave esBAF inh 46.5*, SMARCA2 act -0.8, AF4-AF9 inh 8.5, FGF22 binding -0.1 and Wnt act -0.3.
For Cc1ccsc1-c1nc(CN2CCN(C)C(=O)[C@@H]2C)c(C)o1 the results were MITF act -1.4, SMARCA2 act 1.1, AF4-AF9 inh -6.3, FGF22 binding 0.3 and Wnt act -5.7.
For CC(=O)c1cccc(NC(=O)c2noc3c2CCc2ccccc2-3)c1 the results were MITF act inconclusive, esBAF inh 17.5, SMARCA2 act 1.8, AF4-AF9 inh -12.7, FGF22 binding -0.1 and Wnt act 32.9*.
`O=C(/C=C/Nc1ccc(F)c(Cl)c1)c1ccco1` gave MITF act 33.9 and SMARCA2 act 7.7.
O=C1CCCN1CCC(=O)N1CCCC(CO)(Cc2ccccc2)C1 (stereo unspecified) was read as MITF act 49.0, esBAF inh 62.5*, SMARCA2 act 4.8, AF4-AF9 inh -5.0, FGF22 binding -0.3 and Wnt act 31.8*.
COc1cccc(C(=O)Nc2cccc(SC)c2)c1 was read as MITF act 80.5*, esBAF inh 60.4*, SMARCA2 act 4.5 and Wnt act 5.0.
Screening C[C@H](CO)N1C[C@H](C)[C@@H](CN(C)Cc2ccc(F)cc2)Oc2ncc(C#CCN(C)C)cc2C1=O returned esBAF inh -1.5, AF4-AF9 inh 6.2 and FGF22 binding 0.1.
Cc1ccc(/C=C/c2nc3ccccc3[nH]2)o1 was read as MITF act 21.5, SMARCA2 act 6.7, AF4-AF9 inh -0.8, FGF22 binding 0.2 and Wnt act 37.6*.
Screening CC(O)(c1cccc(F)c1)c1nc(-c2ccc(Cl)cc2)cs1 (stereo unspecified) returned esBAF inh -2.3, SMARCA2 act -4.9, AF4-AF9 inh -4.9, FGF22 binding 0.1 and Wnt act -1.8.
CCC(=O)N(C)C[C@H]1Oc2cc(C#CC(C)C)ccc2S(=O)(=O)N([C@@H](C)CO)C[C@@H]1C was read as esBAF inh -1.4, AF4-AF9 inh 0.5 and FGF22 binding 0.0.
For COc1cc(CNCc2ccccn2)ccc1OCc1ccc(Cl)c(Cl)c1 the results were MITF act 105.1*, esBAF inh 35.7, SMARCA2 act -1.7, AF4-AF9 inh 19.0, FGF22 binding -0.3 and Wnt act 24.8.
Screening Cc1ccc2c(CN3CCC(C)CC3)cc(=O)oc2c1C returned MITF act 93.5*, esBAF inh inconclusive, SMARCA2 act 0.7, AF4-AF9 inh -2.9, FGF22 binding 0.0 and Wnt act 3.7.
Screening O=C(COc1ccccc1)Nc1ccccc1F returned esBAF inh 15.8, SMARCA2 act 5.3, AF4-AF9 inh 6.9, FGF22 binding 0.1 and Wnt act 0.6.
For COC(=O)c1c(C)[nH]c(C(=O)CSc2nnnn2-c2ccccc2)c1C the results were MITF act -2.2, esBAF inh 48.4*, SMARCA2 act 1.1 and Wnt act -2.5.
Screening O=C(/C=C/c1ccccc1)Oc1ccccc1C(=S)N1CCOCC1 returned MITF act -13.2, SMARCA2 act 1.3, AF4-AF9 inh 7.4, FGF22 binding 43.2* and Wnt act 6.4.
